# Measured values from PubChem BioAssay (NCATS).
# “And” between values parts separate entries of the source, which are not always exact repeats. Identical values can stand only once. Records with an inconclusive call do not appear. Where a call stands in place of a potency, no number is given. Some compounds were tested as several samples or in several runs, with calls that do not always agree. The source made the active and inactive calls. The call rests on the fitted dose curve; in most records, active means well fitted cell-killing curve with a large enough effect; inconclusive means small, poorly fitted or top-dose-only effect, or effect the other way; inactive means no such curve, though single readings can be large or run the other way.
# Legend:
# [1] = Viability qHTS for spleen associated tyrosine kinase inhibitor (SYKi) naive MV4-11 cells (AID 1963823); settings: MV4-11 AML viability, CellTiter-Glo luminescence, 72 h; series mostly up to 45 µM; further: nearly all actives have a fitted effect of over 40% in size
# Method in brief: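 In this viability screen, compounds acted on SYK inhibitor naive MV4-11 cells for three days (72 hr, 37 C). Remaining viable cells were measured by CellTiter-Glo luminescence following a 10 min room-temperature development.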
# [2] = Viability qHTS for spleen associated tyrosine kinase inhibitor (SYKi) drug resistant MV4-11 cells (AID 1963824); settings: SYKi-resistant MV4-11 viability, CellTiter-Glo, 72 h; series mostly up to 45 µM; further: nearly all actives have a fitted effect of over 35% in size
# Method in brief: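 CellTiter-Glo luminescence, read 10 min after reagent addition, reports viability after a 72 hr compound exposure. Cells are an MV4-11 line made resistant to SYK inhibition, seeded at 500 per well onto compound-containing plates.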
# Potency means the concentration at half of the fitted maximal effect.
SMILES,Potency [1],Potency [2],viability (% of control) [1],"viability, % of control [2]"
O=S(=O)(NCC1CC1)c1ccc(Nc2nccc(N3CCCc4cc(O)ccc43)n2)cc1,0.146 µM (active),0.206 µM (active),–,–
CC(C)(O)CC(CO)NC(=O)CC(O)CC(=O)Cc1ccccc1 (stereo unspecified),inactive,inactive,–,–
CC(C)=CC/C=C(\C)[C@H]1CC[C@]2(C)[C@@H]1[C@H](O)C[C@@H]1[C@@]3(C)CC[C@H](O)C(C)(C)[C@@H]3[C@@H](O[C@@H]3O[C@H](CO)[C@@H](O)[C@H](O)[C@H]3O)C[C@]12C,inactive,inactive,–,–
C=C[C@@](C)(O)CC/C=C(\C)C(=O)O[C@@H]1[C@@H]2O[C@]2(C)[C@H]2[C@H](O[C@@H]3O[C@H](CO)[C@@H](O)[C@H](O)[C@H]3O)OC=C[C@@]12O,inactive,inactive,–,–
CC[C@H](C)[C@@H]1NC(=O)[C@H](Cc2ccc(OC)cc2)NC(=O)CCCSC[C@@H](C(=O)N2CCC[C@H]2C(=O)N[C@@H](CC(C)C)C(=O)NCC(N)=O)NC(=O)[C@H](CC(N)=O)NC(=O)[C@H](CCC(N)=O)NC1=O,inactive,inactive,–,–
CC1(C)CCC2(C(=O)OC3OC(COC4OC(CO)C(O)C(O)C4O)C(O)C(O)C3O)CCC3(C)C(=CCC4C5(C)CCC(OC6OCC(O)C(O)C6O)C(C)(C)C5CCC43C)C2C1O (stereo unspecified),–,–,56.1% [at 9.25 µM] (inactive),90.4% [at 9.25 µM] (inactive)
C=C1C(=O)OC2C1CCC1(C)C(O)CCC(=C)C21 (stereo unspecified),9.2 µM (active),4.61 µM (active),–,–
CC[C@@H](N)CNc1ccnc(-c2cc(-c3cnn(C)c3)ccc2O)n1,0.92 µM (active),1.64 µM (active),–,–
C/C=C1/CC2C(=O)Nc3cc(O)c(OC)cc3C(=O)N2C1 (stereo unspecified),16.1 µM (active),14.3 µM (active),–,–
C=C1[C@H]2[C@H](O[C@@H]3O[C@H](COC(=O)/C=C/c4cc(OC)c(O)c(OC)c4)[C@@H](O)[C@H](O)[C@H]3O)OC=C(C(=O)O)[C@H]2C[C@@H]1O,inactive,inactive,–,–
CN(C)C/C=C/C(=O)Nc1cc2c(Nc3ccc(F)c(Cl)c3)ncnc2cc1OC1CCOC1 (stereo unspecified),1.16 µM (active),1.3 µM (active),–,–
CC1(C)CC[C@]2(C(=O)OC3OC(CO)C(O)C(O)C3O)CC[C@]3(C)C(=CCC4[C@@]5(C)C[C@@H](O)[C@H](OC6OC(C(=O)O)C(O)C(O)C6O)C(C)(C)C5CC[C@]43C)[C@@H]2C1 (stereo partly specified),–,–,76.2% [at 9.25 µM] (inactive),95.5% [at 9.25 µM] (inactive)
C[C@@H]1O[C@@H](O[C@H]2[C@H](O[C@H]3CC[C@@]4(C)C(CC[C@]5(C)C4CC=C4C6CC(C)(C)CC[C@]6(C(=O)O[C@@H]6O[C@H](CO[C@@H]7O[C@H](CO)[C@@H](O[C@@H]8O[C@@H](C)[C@H](O)[C@@H](O)[C@H]8O)[C@H](O)[C@H]7O)[C@@H](O)[C@H](O)[C@H]6O)CC[C@]45C)[C@]3(C)CO)OC[C@H](O)[C@@H]2O)[C@H](O)[C@H](O)[C@H]1O (stereo partly specified),–,–,69.6% [at 9.25 µM] (inactive),88.1% [at 9.25 µM] (inactive)
Cc1ccc([C@@H]2O[C@H](CO)[C@@H](O)[C@H](O)[C@H]2O)cc1Cc1ccc(-c2ccc(F)cc2)s1,18.6 µM (active),16.6 µM (active),–,–
C[C@@H](CC[C@@H]1[C@@]2(C)CCCC(C)(C)C2CC[C@@]1(C)O)CC(=O)O (stereo partly specified),inactive,inactive,–,–
CC12CCC3c4ccc(OC5OC(C(=O)O)C(O)C(O)C5O)cc4CCC3C1CCC2O (stereo unspecified),inactive,inactive,–,–
COC1CC(=O)C23C(=O)NC(CC(C)C)C2C(C)C(C)=CC3/C=C(\C)CCC(O)C1O (stereo unspecified),1.42 µM (active),1.78 µM (active),–,–
C[C@@H]1O[C@@H](O[C@H]2[C@H](OC(=O)C34CCC(C)(C)CC3C3=CCC5C6(C)CC(O)C(O[C@@H]7O[C@H](CO)[C@@H](O)[C@H](O)[C@H]7O)C(C)(C(=O)O)C6CCC5(C)C3(CO)CC4)O[C@H](C)[C@H](O)[C@@H]2O)[C@H](O)[C@H](O)[C@H]1O[C@@H]1OC[C@@H](O)[C@H](O)[C@H]1O (stereo partly specified),–,–,87% [at 9.25 µM] (inactive),109% [at 9.25 µM] (inactive)
CC1CC(O)C2(C)C(C(=O)O)=CCCC2C1(C)CCc1ccoc1 (stereo unspecified),inactive,inactive,–,–
Cc1cc(C)c(CNC(=O)c2cc(-c3ccc(CN4CCOCC4)cc3)cc3c2cnn3C2CCCC2)c(=O)[nH]1,inactive,inactive and 14.8 µM (active),–,–
CCc1c(Cl)c(O)c(Cl)c(O)c1C(=O)O[C@H]1[C@H](O)[C@H](OC)[C@H](OC/C2=C\C=C\C[C@H](O)/C(C)=C\[C@H](CC)[C@@H](O[C@@H]3OC(C)(C)[C@@H](OC(=O)C(C)C)[C@H](O)[C@@H]3O)/C(C)=C/C(C)=C/C[C@@H]([C@@H](C)O)OC2=O)O[C@@H]1C,7.09 µM (active),3.99 µM (active),–,–
Cc1ccc(Cc2c(C)nc3nc(SCC(=O)NCCN4CCNCC4)nn3c2C)cc1,inactive,inactive,–,–
C=C1C(=O)O[C@H]2CC(=C)[C@H]3CC[C@@](C)(O)[C@@H]3CC12 (stereo partly specified),6.51 µM (active),4.11 µM (active),–,–
COc1cc(/C=C/C(=O)OC2CC(C)=C(C(=O)O)/C2=C/CO[C@@H]2O[C@H](CO)[C@@H](O)[C@H](O)[C@H]2O)ccc1O (stereo partly specified),inactive,inactive,–,–

SMILES,Potency [1],Potency [2],viability (% of control) [1],"viability, % of control [2]"
O=C(/C=C\c1ccc(O)cc1)N[C@@H](Cc1ccc(O)cc1)C(=O)O,inactive,inactive,–,–
OC[C@@]1(O)CO[C@H](OC[C@H]2O[C@@H](OCCc3ccccc3)[C@H](O)[C@@H](O)[C@@H]2O)[C@@H]1O,inactive,inactive,–,–
N#CC1C(=O)Nc2scc(-c3ccc(-c4ccccc4O)cc3)c2C1=O (stereo unspecified),inactive,inactive,–,–
O=c1[nH]cnc2c([C@@H]3N[C@H](CO)[C@@H](O)[C@H]3O)c[nH]c12,inactive,inactive,–,–
C=C(C(=O)O)C1CC2=C(C)C(=O)CC2C(C)CC1O (stereo unspecified),4.61 µM (active),3.66 µM (active),–,–
CC1=CC(=O)CC(C)(C)C1CCC(C)O[C@@H]1O[C@H](CO[C@@H]2OC[C@@H](O)[C@H](O)[C@H]2O)[C@@H](O)[C@H](O)[C@H]1O (stereo partly specified),inactive,inactive,–,–
Cc1c(C(=O)NCc2cccnc2)nn(-c2ccc(Cl)cc2Cl)c1-c1ccc(Cl)cc1,inactive,inactive,–,–
COC1=CC(=O)CC(C)C12Oc1cc(OC)cc(O)c1C2=O (stereo unspecified),inactive,inactive,–,–
O=C(OC1C=C(CO)C2C(OC3OC(CO)C(O)C(O)C3O)OC=CC12)c1ccc(O)cc1 (stereo unspecified),inactive,inactive,–,–
O=C(O)CCc1cc2ccoc2cc1O[C@@H]1O[C@H](CO)[C@@H](O)[C@H](O)[C@H]1O,inactive,inactive,–,–
C/C(=C\CC[C@@H](C)[C@H]1CC(O)[C@@]2(C)C3CC[C@H]4C(C)(C)[C@@H](OC5OCC(O)C(O)C5OC5OC(CO)C(O)C(O)C5O)CC[C@@]45C[C@@]35CC(O)[C@]12C)C(=O)O (stereo partly specified),inactive,inactive,–,–
Clc1ccc(Cn2c(CN3CCCC3)nc3ccccc32)cc1,14.8 µM (active),15 µM (active) and 14.8 µM (active),–,–
C/C1=C/CCC2=CC(OC2=O)C(C)(C)/C=C/C1=O (stereo unspecified),0.517 µM (active),0.517 µM (active),–,–
CC(=O)N1CCN([C@H]2CCN(C(=O)N(C)[C@H](C)c3cc(C(F)(F)F)cc(C(F)(F)F)c3)[C@@H](c3ccc(F)cc3C)C2)CC1,14.6 µM (active),8.2 µM (active),–,–
Cc1ccc(NC(=O)c2ccc(CN3CCNCC3)cc2)cc1Nc1nccc(-c2cccnc2)n1,9.2 µM (active) and 16.6 µM (active),9.2 µM (active) and 16.6 µM (active),–,–
O=C(c1c2ccccc2cc2ccccc12)N1CCC(N2CCC[C@@H](C(=O)N3CCOCC3)C2)CC1,inactive,16.4 µM (active),–,–
C=C1C(=O)O[C@@H]2C[C@@H](C)[C@]34C[C@]5(C(=O)O[C@H]6CC(C)=C([C@H](C)CCCO)[C@H](OC(=O)C(C)CC)[C@H]65)[C@@H](C(C)=C3C[C@@H]12)[C@H]4OC(C)=O (stereo partly specified),3.06 µM (active),2.43 µM (active),–,–
C=C1C(O)C[C@@H]2C(C(=O)O)=CO[C@@H](O[C@@H]3O[C@H](CO)[C@@H](O)[C@H](O)[C@H]3OC(=O)c3ccc(O)cc3)[C@H]12 (stereo partly specified),inactive,inactive,–,–
C=CC(C)(CC/C=C(\C)CC/C=C(\C)CC(O)/C=C(\C)C(=O)O)O[C@@H]1O[C@H](CO)[C@@H](O)[C@H](O)[C@H]1O[C@@H]1O[C@H](CO)[C@@H](O)[C@H](O)[C@H]1O (stereo partly specified),inactive,inactive,–,–
CC(=O)OC[C@@]12[C@H](O)C[C@]3(C)C(=CCC4[C@@]5(C)CC[C@H](O[C@@H]6O[C@H](C(=O)O)[C@@H](O[C@@H]7O[C@H](CO)[C@@H](O)[C@H](O)[C@H]7O)[C@H](O)[C@H]6O[C@@H]6O[C@H](CO)[C@@H](O)[C@H](O)[C@H]6O)[C@](C)(CO)C5CC[C@]43C)[C@@H]1CC(C)(C)[C@@H](OC(C)=O)[C@@H]2O (stereo partly specified),–,–,96.3% [at 9.25 µM] (inactive),95.8% [at 9.25 µM] (inactive)
CC(C)(O)C1=CCC23COC(C2)C(O)(C(=O)O)CCC13 (stereo unspecified),inactive,inactive,–,–
CC1(C(=O)Nc2ccc(F)nc2)CCCN1c1nc(Nc2cc(C3CC3)[nH]n2)c2cccn2n1 (stereo unspecified),1.46 µM (active),1.64 µM (active),–,–
C[C@@H]1C[C@@H]2O[C@H]2/C=C\C=C\C(=O)Cc2c(Cl)c(O)cc(O)c2C(=O)O1,0.0404 µM (active),0.064 µM (active),–,–
CCC(C)/C=C(C)/C=C/C1=CC2=C(Cl)C(=O)C(C)(OC(C)=O)C(=O)C2=CN1C1CCCCN(C(CCC(N)=O)C(=O)O)C1=O (stereo unspecified),inactive,inactive,–,–
